Reference: PubChem BioAssay (EPA / NIEHS)
Calls of active or inactive are those of the source. How the source made its calls: active means hit-call score of the fitted dose curve at least 0.9, where 1 is the maximum; inactive means score below 0.9.

target: Signal transducer and activator of transcription 3 (Homo sapiens) (UniProt P40763); experiment: ATG_STAT3_CIS: Attagene CIS-FACTORIAL HepG2 Assay for human Signal Transducer and Activator of Transcription 3 (STAT3) (AID 2282963); settings: HepG2, Attagene cis-factorial STAT3 reporter transcription; actives raise or lower the signal
Sequence (P40763 whole entry, looked up): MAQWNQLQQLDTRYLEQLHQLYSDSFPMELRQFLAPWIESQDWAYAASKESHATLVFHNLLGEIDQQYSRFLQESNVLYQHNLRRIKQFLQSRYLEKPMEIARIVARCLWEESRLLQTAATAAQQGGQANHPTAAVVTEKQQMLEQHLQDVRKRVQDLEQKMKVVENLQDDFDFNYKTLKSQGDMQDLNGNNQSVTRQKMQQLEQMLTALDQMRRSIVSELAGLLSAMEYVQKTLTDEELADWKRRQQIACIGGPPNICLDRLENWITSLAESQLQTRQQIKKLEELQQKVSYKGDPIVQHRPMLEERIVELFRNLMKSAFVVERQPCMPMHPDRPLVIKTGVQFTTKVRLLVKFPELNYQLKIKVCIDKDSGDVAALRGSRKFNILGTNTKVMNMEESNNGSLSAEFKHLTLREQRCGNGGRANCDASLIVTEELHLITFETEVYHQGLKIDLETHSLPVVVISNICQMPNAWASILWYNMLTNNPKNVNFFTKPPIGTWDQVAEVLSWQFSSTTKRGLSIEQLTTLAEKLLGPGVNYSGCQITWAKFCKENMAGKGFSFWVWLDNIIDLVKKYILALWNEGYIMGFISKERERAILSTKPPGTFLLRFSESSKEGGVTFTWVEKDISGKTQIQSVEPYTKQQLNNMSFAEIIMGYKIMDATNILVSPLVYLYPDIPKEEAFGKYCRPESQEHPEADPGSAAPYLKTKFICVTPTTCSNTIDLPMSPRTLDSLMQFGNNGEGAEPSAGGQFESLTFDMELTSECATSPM
Experimental: ATG_CIS is a cell-based, multiplexed-readout assay that uses HepG2, a human liver cell line, with measurements taken at 24 hours after chemical dosing in a 24-well plate.ATG_STAT3_CIS is one of 52 assay component(s) measured or calculated from the ATG_CIS assay. It is designed to make measurements of mRNA induction, a form of inducible reporter, as detected with fluorescence intensity signals by Reverse transcription polymerase chain reaction (RT-PCR) and Capillary electrophoresis technology.Data from the assay component ATG_STAT3_CIS was analyzed into 1 assay endpoint. This assay endpoint, ATG_STAT3_CIS, was analyzed with bidirectional fitting relative to DMSO as the negative control and baseline of activity. Using a type of inducible reporter, measures of mRNA for gain or loss-of-signal activity can be used to understand the reporter gene at the transcription factor-level as they relate to the gene STAT3. Furthermore, this assay endpoint can be referred to as a primary readout, because this assay has produced multiple assay endpoints where this one serves a reporter gene function. To generalize the intended target to other relatable targets, this assay endpoint is annotated to the dna binding intended target family, where the subfamily is stat protein.
Human liver HepG2 cells are transiently transfected with multiple reporter transcription units (MRTUs) in 6-well plates using FuGene 6 reagent (Roche; 3 ml FuGene/1 mg DNA). The MRTU constructs are regulated by a cis-regulating element (promoter). […] A major difference between the CIS and TRANS system is that in CIS activities of endogenous TFs are measured, whereas the TRANS assay evaluates changes in activities of exogenous, chimeric NR-Gal4 proteins. […] At the end of 24 hour incubation, total RNA was isolated using TriZol reagent (Invitrogen). The isolated RNA is then reverse-transcribed using oligo(dT) primer and Mo-MLV reverse transcriptase (Invitrogen) with DNAse I (Ambion) treatment for 30 min. The one-tenth of the produced cDNA was amplified by PCR using Taq DNA polymerase (Invitrogen) and two reporter sequence-specific primers. The PCR products were fluorescently labeled by primer extension with 6-arboxyfluorescein (6-FAM) 5'-labeled reporter sequence-specific primer (2 min at 95 C, 20 s at 68 C and 10 min at 72 C) and these products were digested with 5U of HpaI (New England Biolabs) for 2h at 37 C. The fragments were purified using Qiaquick PCR columns (Qiagen), analyzed on an ABI 3130xL genetic analyzer (Applied Biosystems) with peak positions identified by using a set of X-rhodamine (ROX)-labeled MapMarker1000 molecular weight standards (BioVentures). The raw capillary electrophoresis data was processed using Attagraph software (Attagene).

With `O=C(Cc1ccccc1)c1ccccc1` as the compound, how does the outcome read?
The outcome was “inactive”.

With `CC1(C)Cc2cccc(O)c2O1` as the compound, how does the outcome read?
The outcome was “inactive”.

`Nc1ccc(-c2ccc(N)c(Cl)c2)cc1Cl` was tested. Which outcome did it give?
The outcome was “inactive”.

With `C=CC(=O)N(C)C` as the compound, how does the outcome read?
Its outcome is “inactive”.

For `O=[N+]([O-])c1c(Cl)c(Cl)cc(Cl)c1Cl`, which outcome is on record?
Its outcome is “inactive”.

Which outcome does the source give for `N#CCCO` here?
Its outcome is “inactive”.

With `COc1ccccc1OC` as the compound, how does the outcome read?
Its outcome is “inactive”.

How did the outcome turn out when `CCC(C)(C)c1ccc(O)c(C(C)(C)CC)c1` was run?
Its outcome is “inactive”.

`OCc1ccco1` was tested. Which outcome did it give?
Its outcome is “inactive”.

How did the outcome turn out when `Cl/C=C/Cl` was run?
Its outcome is “inactive”.

How did the outcome turn out when `COc1cc(OC)nc(NC(=O)NS(=O)(=O)c2ncccc2C(=O)N(C)C)n1` was run?
The outcome was “inactive”.

How did the outcome turn out when `Fc1ccc(C2(Cn3cncn3)OC2c2ccccc2Cl)cc1` (stereo not given) was run?
Its outcome is “inactive”.

For `CN(C)P(=O)(N(C)C)N(C)C`, which outcome is on record?
The outcome was “inactive”.

How did the outcome turn out when `COc1ccc(C=O)cc1OC` was run?
Its outcome is “inactive”.

How did the outcome turn out when `Clc1nc(Cl)nc(Cl)n1` was run?
Its outcome is “inactive”.

How did the outcome turn out when `CCOP(=S)(OCC)SCSP(=S)(OCC)OCC` was run?
The outcome was “inactive”.

For `BrCCBr`, which outcome is on record?
The outcome was “inactive”.

`C[C@]12CCC(=O)C[C@@H]1CC[C@@H]1[C@@H]2CC[C@]2(C)[C@@H](O)CC[C@@H]12` was tested. Which outcome did it give?
The outcome was “inactive”.

For `NC(=O)O`, which outcome is on record?
Its outcome is “inactive”.

With `CCCCC(CC)CO[N+](=O)[O-]` (stereo not given) as the compound, how does the outcome read?
The outcome was “inactive”.

`CCCCOCCOC(C)=O` was tested. Which outcome did it give?
The outcome was “inactive”.

With `NNC(=S)NN` as the compound, how does the outcome read?
Its outcome is “inactive”.

How did the outcome turn out when `Nc1ccc(N=Nc2ccc(-c3ccc(N=Nc4c(S(=O)(=O)O)cc5cc(S(=O)(=O)O)c(N=Nc6ccccc6)c(O)c5c4N)cc3)cc2)c(N)c1` was run?
Its outcome is “inactive”.

`ClC1(Cl)C2(Cl)C3(Cl)C4(Cl)C(Cl)(Cl)C5(Cl)C3(Cl)C1(Cl)C5(Cl)C24Cl` (stereo not given) was tested. Which outcome did it give?
Its outcome is “inactive”.

`Oc1cccc2cccnc12` was tested. Which outcome did it give?
The outcome was “inactive”.

With `CCCCCCCCSC(=O)Oc1cc(Cl)nnc1-c1ccccc1` as the compound, how does the outcome read?
The outcome was “inactive”.

How did the outcome turn out when `OCC(O)CCl` (stereo not given) was run?
Its outcome is “inactive”.

How did the outcome turn out when `CN(C)N=O` was run?
Its outcome is “inactive”.

For `ClCC(Cl)CCl`, which outcome is on record?
Its outcome is “inactive”.

Which outcome does the source give for `CNC` here?
Its outcome is “inactive”.

`COc1cc2c(cc1OC)[C@@]13CCN4CC5=CCO[C@H]6CC(=O)N2[C@H]1[C@H]6[C@H]5C[C@H]43` was tested. Which outcome did it give?
Its outcome is “inactive”.

How did the outcome turn out when `CCc1ccccc1C` was run?
Its outcome is “inactive”.

How did the outcome turn out when `CC(C)OC(=O)Nc1ccccc1` was run?
Its outcome is “inactive”.

With `Cc1ccccc1N` as the compound, how does the outcome read?
The outcome was “inactive”.

With `Cn1sc(Cl)cc1=O` as the compound, how does the outcome read?
The outcome was “inactive”.

Which outcome does the source give for `O=Cc1cccc(Oc2ccccc2)c1` here?
The outcome was “inactive”.

With `COP(=S)(OC)Oc1ccc(Sc2ccc(OP(=S)(OC)OC)cc2)cc1` as the compound, how does the outcome read?
Its outcome is “inactive”.

How did the AC50 turn out when `CCOC(=O)/C=C(C)/C=C/C[C@@H](C)CCCC(C)C` was run?
Its AC50 is 176 µM (active).

For `O=C1C(Cl)=C(Cl)C(=O)c2ccccc21`, which outcome is on record?
The outcome was “inactive”.

With `NC(=S)Nc1ccccc1` as the compound, how does the outcome read?
The outcome was “inactive”.
